In PubChem BioAssay (NCI):
Several values for one entry are separate records, joined by “and”; a condition that tells them apart may be missing. Equal values may be shown once. This is part of a sample that, as a whole, favours compounds with a hit. Of some 83,000 tested, about 20% had one in any assay.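 How to read the values: 0–100, growth inhibition (40 = 60% inhibited); 0, no net growth; -100 to 0, cell death (-40 = 40% of starting cells died; -100 = all dead).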 Activity calls are given as the source filed them. The calls were made as follows: active = growth percent below 10; inactive = the rest.

What was measured:
Experiment in all cases: NCI-60 one-dose screen, 48 h (100 = growth as untreated, 0 = no growth, -100 = all killed)
Settings in all cases: 10 µM unless noted
NCI-H23 lung = test system: NCI-H23 lung
NCI-H226 lung = test system: NCI-H226 lung
HOP-62 NSCLC = test system: HOP-62 NSCLC
NCI-H460 lung = test system: NCI-H460 lung
HOP-92 NSCLC = test system: HOP-92 NSCLC
786-0 renal = test system: 786-0 renal
COLO 205 colon = test system: COLO 205 colon
DU-145 prostate = test system: DU-145 prostate
K-562 leukemia = test system: K-562 leukemia
MALME-3M melanoma = test system: MALME-3M melanoma
MDA-MB-231 breast = test system: MDA-MB-231 breast
RXF 393 renal = test system: RXF 393 renal
SF-268 CNS = test system: SF-268 CNS
SF-295 CNS = test system: SF-295 CNS
SF-539 CNS = test system: SF-539 CNS
M14 melanoma = test system: M14 melanoma
NCI-H522 lung = test system: NCI-H522 lung
A549/ATCC NSCLC = test system: A549/ATCC NSCLC
UACC-257 melanoma = test system: UACC-257 melanoma
NCI-H322M lung = test system: NCI-H322M lung

Compound | growth (NCI-H23 lung) | growth (NCI-H226 lung) | growth (HOP-62 NSCLC) | growth (NCI-H460 lung) | growth (HOP-92 NSCLC) | growth (786-0 renal) | growth (COLO 205 colon) | growth (DU-145 prostate) | growth (K-562 leukemia) | growth (MALME-3M melanoma) | growth (MDA-MB-231 breast) | growth (RXF 393 renal) | growth (SF-268 CNS) | growth (SF-295 CNS) | growth (SF-539 CNS) | growth (M14 melanoma) | growth (NCI-H522 lung) | growth (A549/ATCC NSCLC) | growth (UACC-257 melanoma) | growth (NCI-H322M lung)
CCCCCCCCCCCCCCCC[N+](C)(C)Cc1ccccc1 | 9.06% (active) and -49.4% (active) | 21.5% (inactive) and -6.4% (active) | 17.9% (inactive) and -86.3% (active) | 15.7% (inactive) and -100% (active) | -39.2% (active) and -55.5% (active) | 11% (inactive) and -94.1% (active) | -30.4% (active) and -100% (active) | 26.7% (inactive) and -40.3% (active) | 15% (inactive) and -22.5% (active) | -25% (active) and -55.5% (active) | -41.4% (active) and -70.1% (active) | 0.124% (active) | 0.106% (active) and -74.5% (active) | 20.6% (inactive) and -28.5% (active) | -61.2% (active) and -99.3% (active) | -45.6% (active) and -88.7% (active) | – | – | – | –
CCCCCCCCCCCCCCCC[N+](C)(C)C | -83.6% (active) and 20.7% (inactive) | -54.8% (active) and 46.7% (inactive) | -76.6% (active) and -23.9% (active) | -84% (active) and 0.102% (active) | -45.3% (active) and -18.4% (active) | -83.5% (active) and 4.56% (active) | -74% (active) and -89.8% (active) | -91.4% (active) and 15.9% (inactive) | -70% (active) and 9.42% (active) | -76.5% (active) and 13.8% (inactive) | -76.5% (active) and -8.58% (active) | -31.9% (active) | -57.5% (active) and -3.48% (active) | -65.5% (active) and 10.1% (inactive) | -67.3% (active) and -8.94% (active) | -87.8% (active) and -43.2% (active) | -57.9% (active) and -39.7% (active) | 29.4% (inactive) | 61.2% (inactive) | –
Nc1ccc(P(=O)(O)O)cc1 | 101% (inactive) and 96.7% (inactive) | 102% (inactive) and 100% (inactive) | – | 113% (inactive) and 103% (inactive) | 95.3% (inactive) and 90.3% (inactive) | 113% (inactive) and 91.2% (inactive) | 111% (inactive) and 105% (inactive) | 119% (inactive) and 107% (inactive) | 110% (inactive) and 104% (inactive) | 101% (inactive) and 95.7% (inactive) | 114% (inactive) and 103% (inactive) | 117% (inactive) and 102% (inactive) | 113% (inactive) and 107% (inactive) | 99.5% (inactive) and 93.4% (inactive) | 88.6% (inactive) and 100% (inactive) | 121% (inactive) and 100% (inactive) | – | 102% (inactive) and 94.4% (inactive) | 104% (inactive) and 99.2% (inactive) | 104% (inactive) and 99.3% (inactive)
Cn1cc(C(=O)C[n+]2ccccc2)c2ccccc21 | 91.7% (inactive) | 99.1% (inactive) | 95.6% (inactive) | 107% (inactive) | 92.1% (inactive) | 97.4% (inactive) | 101% (inactive) | 109% (inactive) | 106% (inactive) | 96.7% (inactive) | 100% (inactive) | 99.6% (inactive) | 94.7% (inactive) | 102% (inactive) | 89.6% (inactive) | 99.2% (inactive) | 96.9% (inactive) | 102% (inactive) | 111% (inactive) | –
CCCCCCCCCCCCCCCC[n+]1ccccc1 | -38.3% (active) and -24.8% (active) | -77.3% (active) and -0.958% (active) | -84.4% (active) and -49.3% (active) | -88.3% (active) and -83.1% (active) | -48.4% (active) and -41.7% (active) | -73% (active) and -92.8% (active) | -77.6% (active) and -71.5% (active) | -74.4% (active) and -12.9% (active) | -44.3% (active) and 0.871% (active) | -56.5% (active) and -38% (active) | -40.7% (active) and -32.7% (active) | -86.7% (active) | -58.9% (active) and -32.7% (active) | -69.1% (active) and -56.5% (active) | -70.3% (active) and -27.4% (active) | -49% (active) and -77.5% (active) | -57.3% (active) and -67.7% (active) | -61.4% (active) | -52.2% (active) and -26.1% (active) | –
Oc1ccccc1C=NCCN=Cc1ccccc1O.[Fe] | 86.1% (inactive) | 85% (inactive) | 74.9% (inactive) | 59.7% (inactive) | 98.7% (inactive) | 102% (inactive) | 108% (inactive) | 104% (inactive) | 85.3% (inactive) | 69.7% (inactive) | 34.9% (inactive) | 98.8% (inactive) | 97.4% (inactive) | 85% (inactive) | 88.8% (inactive) | 93.9% (inactive) | – | 61.6% (inactive) | 46.9% (inactive) | –
